Several values for one entry are separate records, joined by “and”; a condition that tells them apart may be missing. Equal entries are not always repeated. Hit rate of the full screen: of about 5,500 compounds, about 2,000 (36%) were called active. Not shown: some 18% with an inconclusive outcome. Cut-off read from the data, not from the text of the source: active = normalized growth mostly below about 0.91 (no sharp cut-off); inconclusive = no clear call, values can overlap the other calls; inactive = mostly above about 0.92. This is one part of the list.
Assay: chemical genetic growth profiling, strain panel (AID 1159580);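 note: tested at 20 µM; growth read once vehicle control cultures reached saturation at 30 °C; 1 = growth at the plate median or of vehicle wells; lower values mean less growth of the strain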
Conditions: S. cerevisiae deletion strains, growth OD

Measured: normalized growth

Cc1cc(C(C)(C)C)c(O)c(C(C)(C)C)c1
active: locus YDR195W, strain ref2 0.845
inactive: locus YAL013W, strain DEP1, active compounds read low 0.985 | locus YAL021C, strain ccr4, active compounds read low 1.04 | locus YAL026C, strain drs2, active compounds read low 0.956 | locus YAL030W, strain snc1, active compounds read low 0.99 | locus YBL061C, strain skt5, active compounds read low 0.943 | locus YBR009C, strain hhf1, active compounds read low 0.91 | locus YBR021W, strain FUR4, active compounds read low 0.997 | locus YBR023C, strain chs3, active compounds read low 0.984 | locus YBR171W, strain sec66, active compounds read low 0.979 | locus YBR229C, strain ROT2, active compounds read low 0.964 | locus YBR231C, strain swc5, active compounds read low 0.921 | locus YBR279W, strain paf1, active compounds read low 0.996 | locus YCL011C, strain gbp2, active compounds read low 0.917 | locus YCL016C, strain dcc1, active compounds read low 0.983 | locus YCL029C, strain bik1, active compounds read low 0.983 | locus YCL061C, strain MRC1, active compounds read low 0.991 | locus YCL069W, strain vba3, active compounds read low 0.99 | locus YCR088W, strain abp1, active compounds read low 0.976 | locus YDL005C, strain med2, active compounds read low 0.975 | locus YDL035C, strain GPR1, active compounds read low 0.947 | locus YDL040C, strain nat1, active compounds read low 0.978 | locus YDL074C, strain BRE1, active compounds read low 0.816 | locus YDL101C, strain DUN1, active compounds read low 0.96 | locus YDL134C, strain PPH21, active compounds read low 0.972 | locus YDL185W, strain tfp1, active compounds read low 0.962 | locus YDL192W, strain arf1, active compounds read low 0.969 | locus YDR001C, strain nth1, active compounds read low 0.978 | locus YDR069C, strain doa4, active compounds read low 0.963 | locus YDR101C, strain arx1, active compounds read low 0.977 | locus YDR137W, strain rgp1, active compounds read low 0.965 | locus YDR150W, strain NUM1, active compounds read low 0.975 | locus YDR159W, strain sac3, active compounds read low 0.959 | locus YDR162C, strain NBP2, active compounds read low 0.859 | locus YDR297W, strain sur2, active compounds read low 0.983 | locus YDR318W, strain mcm21, active compounds read low 0.984 | locus YDR334W, strain swr1, active compounds read low 0.966 | locus YDR335W, strain msn5, active compounds read low 0.989 | locus YDR388W, active compounds read low 0.994 | locus YDR392W, strain spt3, active compounds read low 0.937 | locus YDR502C, strain sam2, active compounds read low 0.952 | locus YEL003W, strain gim4, active compounds read low 0.967 | locus YEL037C, strain rad23, active compounds read low 0.976 | locus YEL061C, strain CIN8 (second series), active compounds read low 0.976 | locus YEL061C, strain CIN8, active compounds read low 0.983 | locus YER015W, strain faa2, active compounds read low 0.937 | locus YER016W, strain bim1, active compounds read low 0.984 | locus YER110C, active compounds read low 1 | locus YER111C, strain swi4, active compounds read low 0.982 | locus YER155C, strain BEM2 (second series), active compounds read low 0.949 | locus YER155C, strain BEM2, active compounds read low 0.986 | locus YER167W, strain BCK2, active compounds read low 0.963 | locus YFR010W, strain ubp6, active compounds read low 0.956 | locus YGL078C, strain dbp3, active compounds read low 0.962 | locus YGL086W, strain mad1, active compounds read low 1 | locus YGL167C, strain pmr1, active compounds read low 0.991 | locus YGL173C, strain kem1, active compounds read low 0.957 | locus YGL227W, strain vid30, active compounds read low 0.989 | locus YGL240W, strain doc1, active compounds read low 0.938 | locus YGL248W, strain PDE1, active compounds read low 0.965 | locus YGL253W, strain hxk2, active compounds read low 0.96 | locus YGR078C, strain PAC10, active compounds read low 0.93 | locus YGR135W, strain pre9, active compounds read low 0.928 | locus YGR229C, strain SMI1, active compounds read low 0.86 | locus YGR252W, strain gcn5, active compounds read low 1.03 | locus YHR013C, strain ard1, active compounds read low 1.1 | locus YHR027C, strain rpn1, active compounds read low 0.955 | locus YHR030C, strain SLT2, active compounds read low 0.996 and 0.877 | locus YHR079C, strain IRE1 (second series), active compounds read low 0.963 | locus YHR079C, strain IRE1, active compounds read low 0.918 | locus YHR094C, strain hxt1, active compounds read low 1 | locus YHR129C, strain ARP1, active compounds read low 0.978 | locus YHR142W, strain chs7, active compounds read low 0.961 | locus YHR200W, strain rpn10, active compounds read low 1 | locus YIL066C, strain RNR3, active compounds read low 0.934 | locus YIL073C, strain SPO22, active compounds read low 0.929 | locus YIL125W, strain kgd1, active compounds read low 0.967 | locus YIR030C, strain dcg1, active compounds read low 0.998 | locus YJL092W, strain hpr5, active compounds read low 0.984 | locus YJL095W, strain BCK1 (second series), active compounds read low 0.979 | locus YJL095W, strain BCK1, active compounds read low 0.903 and 0.934 | locus YJL115W, strain asf1, active compounds read low 0.983 | locus YJL129C, strain trk1, active compounds read low 0.953 | locus YJL134W, strain LCB3, active compounds read low 1 | locus YJL154C, strain vps35, active compounds read low 0.984 | locus YJL164C, strain tpk1, active compounds read low 0.95 | locus YJL166W, strain qcr8, active compounds read low 0.951 | locus YJL168C, strain set2, active compounds read low 0.996 | locus YJL187C, strain SWE1 (second series), active compounds read low 0.886 | locus YJR043C, strain POL32, active compounds read low 0.97 | locus YJR066W, strain TOR1, active compounds read low 0.942
